RORg inh: inhibitors of mouse ROR gamma transcriptional activity; AID 2551; P51450; Potency, µM (doses to about 53.6 µM), most hits filed as inhibitors; Drosophila S2 Gal4-RORgamma UAS-luciferase reporter, 20 h; 310,000 tested, 5.4% active; further: nearly all actives have a fitted effect of over 60% in size
Target sequence (P51450 whole entry, looked up, the tested form may be a part): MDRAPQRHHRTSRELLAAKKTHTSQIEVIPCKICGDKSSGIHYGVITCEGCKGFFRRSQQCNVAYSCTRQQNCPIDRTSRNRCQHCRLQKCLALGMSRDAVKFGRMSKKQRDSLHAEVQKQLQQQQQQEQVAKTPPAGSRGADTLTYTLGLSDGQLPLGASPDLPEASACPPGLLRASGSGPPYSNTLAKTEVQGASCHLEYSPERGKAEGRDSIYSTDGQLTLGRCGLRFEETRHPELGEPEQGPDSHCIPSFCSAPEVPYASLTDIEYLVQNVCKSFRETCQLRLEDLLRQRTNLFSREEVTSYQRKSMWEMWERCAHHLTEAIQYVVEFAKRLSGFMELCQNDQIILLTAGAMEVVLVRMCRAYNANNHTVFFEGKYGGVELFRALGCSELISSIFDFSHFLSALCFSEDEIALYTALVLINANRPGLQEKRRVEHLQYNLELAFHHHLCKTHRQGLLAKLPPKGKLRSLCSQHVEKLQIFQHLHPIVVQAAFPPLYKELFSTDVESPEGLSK
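In this cell-based reporter format, copper sulfate (700 uM final) drives Gal4–ROR gamma fusion expression from a metallothionein promoter in Drosophila Schneider cells; compounds preincubated 1 hr, reporter read after 20 hr at ambient temperature.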
ALDH1A1 block: blocks purified human ALDH1A1 activity. Potency, µM (highest dose often 75.3 µM), hits mostly inhibitors. P00352. 220,000 tested, 7.3% active. AID 1030. Purified ALDH1A1, NADH fluorescence, propionaldehyde substrate; active means well fitted inhibition curve with a large enough effect, not every such curve was filed as active; inconclusive means small, poorly fitted or top-dose-only effect, or another doubt; inactive means no such curve, though single readings can be large or run the other way
Sfp PPTase inh: Sfp phosphopantetheinyl transferase inhibition. AID 1490. Biochemical Sfp PPTase activity, qHTS. Q9F4F7. 310,000 tested, 3.5% active. Potency, µM, hits mostly inhibitors;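 further: the enzyme is Sfp with the accession as filed and its product quenches rhodamine fluorescence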
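Sfp 15 nM + cpd, 15 min RT; start w/ rhodamine-CoA 5 uM, BHQ-2-YbbR 12.5 uM (final); 50 mM Hepes pH 7.6, 10 mM MgCl2, 0.01% NP-40, 0.01% BSA; read 525/598 nm at 0 and 30 min.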
Gal4-VP16 FLuc: Gal4-VP16 reporter inhibition counter-screen | Drosophila S2 Gal4-VP16 UAS-luciferase, luminescence, 20 h | Potency, µM (doses to about 53.6 µM), hits mostly inhibitors | 310,000 tested, 3.5% active | AID 2546;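 further: Gal4-VP16 expression switched on by copper sulfate through the metallothionein promoter; nearly all actives have a fitted effect of over 50% in size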
PLK1 PBD inh: blocks phosphopeptide binding to human PLK1 polo-box domain; P53350; Plk1 PBD binding of FITC phosphopeptide, fluorescence polarization; Potency, µM, most hits filed as inhibitors; 360,000 tested, 2.8% active; further: series mostly up to about 57 µM; nearly all actives have a fitted effect of over 65% in size
A number is an active result; [ ] = another dose, or the depositor's remark. Sampled rows, rich in hits. Any-hit rate of the full collection: about 12%. Unless noted, the call rests on the fitted dose curve; in most records, active means well fitted curve in the direction sought with a large enough effect; inconclusive means small, poorly fitted or top-dose-only effect, or another doubt; inactive means no such curve, though single readings can be large; an effect the other way counts as inactive or inconclusive.

What do the screens show for `CCC(c1nnnn1Cc1ccccc1)N1CCN(C(=O)c2ccco2)CC1` (stereo not drawn)?
RORg inh: inactive[10 µM]; ALDH1A1 block: 6.31µM; Sfp PPTase inh: inactive; Gal4-VP16 FLuc: inactive; PLK1 PBD inh: inactive

Results for CCCCSCc1nc2nc(Cl)c(Cl)nc2[nH]1 ?
ALDH1A1 block: inactive[13.5 µM]; PLK1 PBD inh: inactive

How did Clc1ccc(Cl)c(SCCCN2CCNCC2)c1 do in these assays?
ALDH1A1 block: inactive[13.5 µM]

What do the screens show for `Cc1cc(OCC(=O)NC(C)c2ccccc2)ccc1[N+](=O)[O-]` (stereo not drawn)?
RORg inh: inactive; ALDH1A1 block: 25.1µM; Sfp PPTase inh: inactive; Gal4-VP16 FLuc: inactive[10 µM]; PLK1 PBD inh: inactive

How did Cc1cc(C)n(C(=O)c2cc3c(s2)CCCC3)n1 do in these assays?
RORg inh: inactive; ALDH1A1 block: 20µM; Sfp PPTase inh: inactive; Gal4-VP16 FLuc: inactive; PLK1 PBD inh: inactive

How did O=C(Nc1ccc(NC(=O)C2CCCCC2)nc1)c1cccc(F)c1 do in these assays?
RORg inh: inactive; Sfp PPTase inh: inactive; Gal4-VP16 FLuc: inactive; PLK1 PBD inh: inactive

Results for COc1ccc(-n2cc(-c3ccccc3)[nH]c2=S)cc1 ?
RORg inh: 2.2µM; ALDH1A1 block: inactive; Sfp PPTase inh: inactive; Gal4-VP16 FLuc: 3.5µM; PLK1 PBD inh: inactive

What do the screens show for `COc1ccc2c(Cl)cc(NC(=S)Nc3ccccc3)nc2c1`?
ALDH1A1 block: inactive[13.5 µM]

How did CCc1nnc(NC(=O)C2c3ccccc3Oc3ccccc32)s1 do in these assays?
RORg inh: 11.2µM; ALDH1A1 block: inactive; Sfp PPTase inh: inactive; Gal4-VP16 FLuc: inconclusive; PLK1 PBD inh: inactive

How did CC1(C(=O)Nc2ccc3c(c2)OCCO3)CCN1C(=O)c1ccco1 (stereo not drawn) do in these assays?
PLK1 PBD inh: inactive

How did COC(=O)CC1C(=O)NCCN1C(=O)CSc1nc2ccccc2o1 (stereo not drawn) do in these assays?
RORg inh: inactive; ALDH1A1 block: inconclusive; Sfp PPTase inh: inactive; Gal4-VP16 FLuc: inactive; PLK1 PBD inh: inactive

Results for C[C@@H]1CN([C@@H](C)CO)C(=O)c2cc(Br)cnc2O[C@H]1CN(C)C(=O)c1ccc2c(c1)OCO2 ?
PLK1 PBD inh: inactive

How did COc1cccc(Cn2c(=O)cnc3cnc(Oc4ccccc4)nc32)c1 do in these assays?
RORg inh: inactive; ALDH1A1 block: inactive; Sfp PPTase inh: inactive; Gal4-VP16 FLuc: inactive

How did O=C(Nc1ccc(F)cc1)c1nn(-c2ccccc2)c(=O)cc1Cl do in these assays?
RORg inh: inconclusive; ALDH1A1 block: inconclusive; Sfp PPTase inh: inactive; Gal4-VP16 FLuc: inconclusive; PLK1 PBD inh: inactive

How did CC1CC(=S)Nc2ccccc2S1 (stereo not drawn) do in these assays?
RORg inh: inconclusive; ALDH1A1 block: inactive; Sfp PPTase inh: inactive; Gal4-VP16 FLuc: 4µM; PLK1 PBD inh: inactive

What do the screens show for `CCN(CC)S(=O)(=O)c1ccc(N2CCOCC2)c(NC(=O)Cc2ccccc2)c1`?
RORg inh: inactive; ALDH1A1 block: 12.6µM; Sfp PPTase inh: inactive; Gal4-VP16 FLuc: inactive; PLK1 PBD inh: inactive

Results for O=C(C1=C(O)C(=O)N(CCN2CCOCC2)C1c1ccccn1)c1cccs1 (stereo not drawn) ?
RORg inh: inactive; ALDH1A1 block: 18.9µM; Sfp PPTase inh: inconclusive; Gal4-VP16 FLuc: inactive; PLK1 PBD inh: inactive

How did CCCC(c1nnnn1CC(=O)OCC)N(Cc1cc2ccc(C)cc2[nH]c1=O)C1CCCC1 (stereo not drawn) do in these assays?
RORg inh: inactive; ALDH1A1 block: inconclusive; Sfp PPTase inh: inactive; Gal4-VP16 FLuc: inactive; PLK1 PBD inh: inactive

How did N#Cc1c(NC(=O)c2cnccn2)sc2c1CCCC2 do in these assays?
RORg inh: inconclusive; ALDH1A1 block: 14µM; Sfp PPTase inh: 25µM; Gal4-VP16 FLuc: inconclusive; PLK1 PBD inh: 27µM

What do the screens show for `Cc1ccc(OCCOCCn2ccnc2)c(Br)c1`?
RORg inh: inconclusive; ALDH1A1 block: inactive; Sfp PPTase inh: 79µM; Gal4-VP16 FLuc: inactive; PLK1 PBD inh: inactive

How did CC(=O)OCCCN1c2ccccc2Nc2nnc(-c3ccccc3)cc21 do in these assays?
RORg inh: 11µM; ALDH1A1 block: inactive; Sfp PPTase inh: inactive; Gal4-VP16 FLuc: inconclusive; PLK1 PBD inh: inactive

What do the screens show for `COc1ccc2nc(-c3ccco3)c(-c3ccco3)nc2c1`?
RORg inh: inconclusive; ALDH1A1 block: inconclusive; Sfp PPTase inh: 7.08µM; Gal4-VP16 FLuc: inactive; PLK1 PBD inh: inconclusive

Results for Cc1ccc(/C=N/NC(=O)CSc2nc3ccccc3c(=O)n2-c2ccccc2)s1 ?
RORg inh: inconclusive; ALDH1A1 block: inactive; Sfp PPTase inh: inconclusive; Gal4-VP16 FLuc: inactive; PLK1 PBD inh: inactive

Results for C[C@@H]1C(c2cccc(Cl)c2)=NN(c2ccc(Br)cc2)[C@H]1C(=O)N1CCOC1=O ?
RORg inh: inactive; ALDH1A1 block: inconclusive; Sfp PPTase inh: inactive; Gal4-VP16 FLuc: inactive; PLK1 PBD inh: inactive

Screening data: PubChem BioAssay, National Center for Advancing Translational Sciences (NCATS)
